Compound activity from PubChem BioAssay.
PDI inh – blocks human protein disulfide isomerase activity; P07237; PDI insulin aggregation turbidity, A650, 90 min; inhibition, % at 10 µM; 350,000 tested, 0.052% active; AID 588391;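 active = mean inhibition across replicates of 30% or more, whatever share of single replicates reach that level; inconclusive = mean inhibition below 30% while every single replicate reaches 30%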
DENV2 CPE – inhibitors of DENV2 cytopathic effect; 350,000 tested, 1.7% active; AID 651640; CPE inhibition, % at 9.99 µM; DENV2-infected cells, cytopathic effect rescue, plate reader; in the data active = CPE inhibition above about 20%, passing the limit was not always enough; inconclusive = no clear call, values can overlap the other calls; tested in BHK-21 cells;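 note: 0% = median of neutral control wells and 100% = median of positive control wells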
ERAP1 HTS inh – inhibitors of human ERAP1 aminopeptidase. recombinant ERAP1, Leu-AMC fluorescence, 60 min. 340,000 tested, 0.15% active. Q9NZ08. inhibition, % at 10.7 µM. AID 652197;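 active = mean replicate inhibition of at least 30%, or all replicates individually reaching that 30% level; inactive = mean below 30% and not every replicate reaching it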;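 note: 0% = neutral control wells and 100% = L-leucinethiol positive control wells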
MLL AF4-AF9 inh – MLL-AF4/AF9 protein interaction inhibition. P42568. AlphaScreen, biotin-AF4 peptide binding to FLAG-AF9. inhibition, % at 10 µM. 350,000 tested, 0.47% active;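 active = every replicate reaching a set inhibition limit, whatever the replicate mean, cut at about 25% in these data; inconclusive = mean inhibition reaches that limit but some replicates miss it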;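 note: 0% = plate neutral control median and 100% = total signal loss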
Target sequence (P42568 whole entry, looked up): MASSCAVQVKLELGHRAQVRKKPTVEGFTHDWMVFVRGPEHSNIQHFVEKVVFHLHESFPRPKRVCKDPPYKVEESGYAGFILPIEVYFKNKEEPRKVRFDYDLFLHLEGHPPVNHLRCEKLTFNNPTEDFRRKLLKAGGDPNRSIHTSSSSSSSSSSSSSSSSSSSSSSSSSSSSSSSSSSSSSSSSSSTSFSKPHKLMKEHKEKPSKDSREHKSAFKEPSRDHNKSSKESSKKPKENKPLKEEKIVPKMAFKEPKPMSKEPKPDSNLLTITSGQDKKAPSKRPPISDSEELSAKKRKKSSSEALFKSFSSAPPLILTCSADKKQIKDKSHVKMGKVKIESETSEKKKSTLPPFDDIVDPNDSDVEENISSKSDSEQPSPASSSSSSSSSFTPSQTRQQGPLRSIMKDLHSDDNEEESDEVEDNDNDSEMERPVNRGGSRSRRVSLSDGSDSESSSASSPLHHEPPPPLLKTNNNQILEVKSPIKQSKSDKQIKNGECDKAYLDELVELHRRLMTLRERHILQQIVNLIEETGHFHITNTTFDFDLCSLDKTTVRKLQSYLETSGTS
ERp5 inh – blocks human ERp5 reductase activity on insulin | Q15084 | ERp5 insulin aggregation, absorbance 650 nm, 90 min | inhibition, % at 9.99 µM | 350,000 tested, 0.05% active;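 active = mean replicate inhibition above about 25%, with every replicate also reaching it, limit read from the data, passing the limit was not always enough; inconclusive = only one of those two criteria met; inactive = neither criterion met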
Alpha interfer – interferes with the AlphaScreen assay signal; shares compounds with MLL AF4-AF9 inh; AlphaScreen interference counter-screen, signal luminescence; AC50, µM (series often up to 12 µM), for the others: at the highest dose activity change, negative = inhibition; 530 tested, 45% active; AID 720494; cut-off not given, nearly all actives have AC50 up to about 14 µM
Active calls of the source: *; ? = inconclusive; · = not tested or not shown; ! = a repeat was not active. Shown are actives, neighbours in structure and some others; about 1.8% of the full set was active somewhere.

SMILES	PDI inh	DENV2 CPE	ERAP1 HTS inh	MLL AF4-AF9 inh	ERp5 inh	Alpha interfer
Nc1ccccc1NC1CCCCC1	10	2	0	33*	-13	10µM*
CCN(CC)CCNc1cccc2sc3ccccc3c(=O)c12	-13	-3	2	29*	-16	2.2µM*
CC1(C)CNc2cc(N)ccc2S1	-21	13	-4	63*	1	2.3µM*
c1ccc2c(Nc3ccc4c(c3)OCCO4)c3c(nc2c1)CCCC3	5	-1	0	24	0	-29%
CCCCCc1cc(=O)oc2c(C(CCN3CCCC3)c3ccc(N(C)C)cc3)c(OC)cc(OC)c12 (configuration not stated)	5	-19	0	57*	14	7µM*
CN1c2ccc(-c3ccc(C#N)cc3)cc2[C@@H]2[C@@H](CCN2C(=O)Nc2ccccc2F)[C@@H]1CO	·	42*	0	-4	-1	·
CN(C)c1ccc(N=Nc2ccccc2Br)cc1	14	-11	-4	35*	3	12µM*
O=C(C[C@@H]1C=C[C@@H](NC(=O)NC2CCCCC2)[C@H](CO)O1)NCc1ccccc1	·	0	-1	-2	-3	·
CCCC(=O)Nc1ccc2c(c1)C(=O)N(C)[C@@H]1CC[C@@H](CC(=O)NCC3CCCCC3)O[C@@H]1CO2	·	8	0	0	2	·
CCCNC(=O)Nc1ccc2c(c1)C(=O)N(C)[C@@H]1CC[C@@H](CC(=O)O)O[C@H]1CO2	·	-1	·	·	·	·
C[C@H](CO)N1C[C@H](C)[C@@H](CN(C)S(=O)(=O)c2ccccc2)OCCCC[C@H](C)Oc2ccc(NC(=O)CCCN(C)C)cc2C1=O	·	-1	-4	-3	-2	·
C[C@@H]1CCCCO[C@H](CN(C)Cc2ccc(Cl)c(Cl)c2)[C@@H](C)CN([C@H](C)CO)C(=O)c2cc(N(C)C)ccc2O1	6	-1	0	50*!	2	-38%
CN1CCN(C(=O)CN2C(=O)CC(C)(C)S(=O)(=O)c3ccccc32)CC1	1	·	·	·	·	·
C[C@H](CO)N1C[C@H](C)[C@@H](CN(C)Cc2ccc(Cl)c(Cl)c2)Oc2ccc(N(C)C)cc2CC1=O	·	9	1	40*	1	-36%
C[C@@H](C(=O)NC1CCN(Cc2ccccc2)CC1)N1C(=O)N2CCc3c([nH]c4ccccc34)[C@@]2(C)C1=O	·	?	·	15	1	·
CN(C)c1cccc2c(C=C(C#N)C#N)ccc(N(C)C)c12	-1	5	-3	51*	10	-23%
O=C(CN1C(=O)NC2(CCCCC2)C1=O)Nc1cc(C(F)(F)F)ccc1N1CCCCC1	2	-4	1	-22	1	·
CCCCNc1c(-c2ccc(-c3cccc(Cl)c3)cc2)nc2ccc(Cl)cn12	2	59*	·	-2	0	·
C#CCOCCOCCOCCNc1nc(N2CCOCC2)nc(N2CCN(C(=O)[C@H](Cc3cc4ccccc4[nH]3)n3cc([C@@H](N)C(C)CC)nn3)CC2)n1 (some centres not stated)	9	-5	-1	10	1	·
CO[C@@H]1CN(C)C(=O)c2cc(NC(=O)c3ccc(F)cc3)ccc2OC[C@@H](C)N(C(C)=O)C[C@@H]1C	·	12	-3	3	4	·
CN1C(=O)c2cc(NC(=O)C3CCOCC3)ccc2OC[C@@H]2O[C@H](CC(=O)NCCc3ccncc3)CC[C@@H]21	·	7	0	0	1	·
CCCNC(=O)N[C@H]1CC[C@H](CC(=O)NC2CCCCC2)O[C@@H]1CO	·	-5	1	0	-7	·
CC1Cc2ccccc2N1C(=O)c1ccc(N2CCCCC2)c([N+](=O)[O-])c1 (configuration not stated)	-4	-2	-2	?	3	·
CN(C)CCNC(=O)c1cccc(-c2cc(NC=O)c3ncc(-c4cccc(C(F)(F)F)c4)n3c2)c1	6	9	7	36*	-6	-33%
CCCC(=O)NC(c1ccc(N(C)C)cc1)c1ccc2cccnc2c1O (configuration not stated)	1	15	-3	50*	-4	1.5µM*
SMILES	PDI inh	DENV2 CPE	ERAP1 HTS inh	MLL AF4-AF9 inh	ERp5 inh	Alpha interfer
Cc1ccc2ccc(C(Nc3cccc(C(F)(F)F)c3)c3cccnc3)c(O)c2n1 (configuration not stated)	16	·	3	33*	5	-17%
COC(=O)[C@@]1(Sc2ccc(C)cc2)CC(=O)N[C@@H]1c1ccccc1	·	-7	·	-5	1	·
CN(C)CCNc1nc2sc3c(c2c(=O)n1CCc1ccccc1)CCCCC3	10	-3	3	31*	·	-8%
Cc1cc(N=Nc2ccc(Cl)cc2)cc(CN2CCOCC2)c1O	-3	15	1	30*	2	-34%
CCOc1ccc(Nc2ccc([N+](=O)[O-])c3nonc23)cc1	4	-7	2	29*	-2	-21%
CC1Cc2ccccc2N1C(=O)c1ccc(N2CCCC2)c([N+](=O)[O-])c1 (configuration not stated)	17	1	-1	23	-2	-21%
NCCCC[C@@H]1NC(=O)c2cc([N+](=O)[O-])cc(F)c2NCCCC[C@@H](C(N)=O)NC(=O)CNC1=O	-1	9	10	42*	-1	-26%
COc1ccc(C(=O)N/N=C/c2ccc(OC)c(COc3ccccc3)c2)cc1	3	0	3	-1	18	·
COc1ccc(C(CCNCc2ccc(N(C)C)cc2)c2ccccc2OC)cc1 (configuration not stated)	-2	1	1	51*	2	4.7µM*
COc1cc2nc3n(c(=O)c2cc1OC)-c1cc2ccccc2cc1C(=O)NC3Cc1ccccc1 (configuration not stated)	3	-6	·	2	-1	·
CCOc1ccc(Nc2nc(NCC3CCCO3)c3ccccc3n2)cc1 (configuration not stated)	-9	-2	-32	28*	-4	-11%
CCN1CCN(Cc2ccc(NC(=O)c3cc(NC(=O)c4nccnc4N)cc(OC)c3)cc2C(F)(F)F)CC1	5	-9	-2	?	2	-22%
Cn1cc(C(=O)N/N=C/c2c(O)ccc3ccccc23)ccc1=O	-9	-5	-1	24	3	-11%
C[C@@H]1CN([C@@H](C)CO)C(=O)c2cc(C#Cc3ccccc3F)cnc2O[C@H]1CN(C)C(=O)Cc1ccccc1	·	?	3	-2	-2	·
CCN(CC)CCOc1ccc(/C(=C(/Cl)c2ccccc2)c2ccccc2)cc1	-3	-11	-2	31*!	4	-22%
COc1cccc(C2=CC(=O)C[C@H](c3ccc(F)cc3)C2)c1	-3	·	0	3	0	·
COc1cccc(-c2sc3ccccc3c2-c2ccc(OCCN(C)C)cc2)c1	-13	-7	1	29*	-1	0%
COc1ccc(S(=O)(=O)Nc2cccc3c2O[C@H](CN(C)S(=O)(=O)c2ccc(OC)cc2)[C@@H](C)CN([C@@H](C)CO)C3=O)cc1	·	·	-2	2	·	·
CCCC(=O)NC1CCCc2c1cnn2-c1ccc(C)c(C)c1 (configuration not stated)	10	-6	2	5	-1	·
